Data on 40 compounds can be found in PubChem BioAssay (Tox21).

Records with an inconclusive call do not appear. A call without a number means that no potency is given here. Active and inactive are the calls of the source. Calls follow the shape of the dose curve; as a rule, active = well fitted activation curve with a large enough effect in the repeat runs; inconclusive = weak or mixed curves; inactive = flat fitted curve, though single readings scatter.
Potency is read from the fitted curve at half-maximal effect.

The assay can be described thus: A CellTox Green Cytotoxicity Assay to monitor cytotoxicity in HepG2 cells - 32 hour (AID 1224883). Also: nearly all actives have a fitted effect of over 50% in size. Conditions: CellTox Green fluorescence; series mostly up to 76.8 µM. An excerpt:
National Center for Advancing Translational Sciences [NCATS]
NIH Chemical Genomics Center [NCGC]
U.S. Environmental Protection Agency [EPA]
National Institutes of Environmental Health Sciences [NIEHS]
National Toxicology Program [NTP]
Cell-based models are critical for drug discovery. Determining the natural cytotoxic effects resulting from test compounds is an essential research activity. A CellTox Green Cytotoxicity Assay to monitor cytotoxicity in real time of continues cell culture during 40 hours of the compound treatment was used to screen Tox21 10K library compounds in HepG2 cells. CellTox Green Cytotoxicity Assay is a nonlytic, homogeneous, biofluorescent method to measure cytotoxicity in cell culture after experimental manipulation. The assay system uses a proprietary asymmetric cyanine dye that is excluded from viable cells but preferentially stains the dead cell's DNA. […] Viable cells produce no appreciable increases in fluorescence. Therefore, the fluorescence signal produced by the binding interaction with dead cell DNA is proportional to cytotoxicity.
The mixture of HepG2 cell suspension and reagents were dispensed at 600cells/6 ul/well in 1536-well tissue culture treated black solid bottom plates using a Multidrop dispenser. After the assay plates were incubated at a 37 C/5% CO2 incubator for 5 hours, 23 nL of compounds dissolved in DMSO, positive and negative controls was transferred to the assay plate by a pintool work station. The plates were incubated at 37 C for 40 hours. The fluorescence intensity were measured at 0h, 8h, 16h, 24h, 32h and 40h time points using ViewLux plate reader during compound treatment.
Regarding `CCC(CC)C(C)CCOC(C)=O` (stereo not given), the Potency result is “inactive”. In the case of `Cl[Si](Cl)(c1ccccc1)c1ccccc1` it was “inactive”; in that of `CCCCC(CC)COC(=O)CCCCC(=O)OCc1ccccc1` (stereo not given), “inactive”; in that of `COc1cc(/C=C/c2ccccc2)oc(=O)c1`, “inactive”. In the case of `CCCCN(CCCC)CC(O)c1cc(Cl)cc2c1-c1ccc(Cl)cc1/C2=C/c1ccc(Cl)cc1` (stereo not given) it was 23.9 µM (active); in that of `Oc1cc(Cl)cc(Cl)c1Cl`, “inactive”; in that of `O=C1CCc2ccc(OCCCCN3CCN(c4cccc(Cl)c4Cl)CC3)cc2N1`, 26.8 µM (active). In the case of `CCCCCc1ccc(Cl)cc1` it was “inactive”. On to `Nc1nc(N)nc(-c2cc(Cl)ccc2Cl)n1`, for which the Potency entry is “inactive”. As for `Nc1nc(-c2ccccc2)cs1`, the Potency result was “inactive”. For `CN1CCC[C@@H]1CCO[C@](C)(c1ccccc1)c1ccc(Cl)cc1`, the Potency is 21.3 µM (active).

On to `C=Cc1ccccc1C=C`, for which the Potency entry was “inactive”.

For `O=c1[nH]c(=O)n([C@H]2C[C@H](O)[C@@H](CO)O2)cc1F`, the Potency was 6.01 µM (active).

With `C=CCCC(=O)/C=C/C1C(C)=CCCC1(C)C` (stereo not given), the Potency entry is “inactive”. Take `COC(=O)C1=C(C)NC(C)=C(C(=O)OCCN2CCN(C(c3ccccc3)c3ccccc3)CC2)C1c1cccc([N+](=O)[O-])c1` (stereo not given): the Potency entry was “inactive”. Take `O=C(O)c1cc(N=Nc2ccc([N+](=O)[O-])cc2)ccc1O`: the Potency result was “inactive”.

Turning to `C[Si](Cl)(c1ccccc1)c1ccccc1`, the Potency entry is “inactive”.

For the compound `[Cl][Pt-2]([Cl])([Cl])[Cl]`, the Potency entry was “inactive”. In the case of `Oc1ccccc1O` it was “inactive”. In the case of `COC(C)=O` it was “inactive”; in that of `O=C(O)Cc1ccc2c(c1)C(=O)c1ccccc1CO2`, “inactive”; in that of `CN(C)Cc1cc(C(C)(C)C)c(O)c(C(C)(C)C)c1`, “inactive”.

On to `Clc1ccnc(Cl)n1`, for which the Potency result is “inactive”.

For `CCCNCCC`, the Potency entry is “inactive”. In the case of `O=C(O)c1cc(=O)c2ccccc2o1` it was “inactive”; in that of `CN(C)C(=O)COC(=O)Cc1ccc(OC(=O)c2ccc(N=C(N)N)cc2)cc1`, “inactive”; in that of `C#C[C@]1(OC(C)=O)CC[C@H]2[C@@H]3CCC4=C/C(=N/O)CC[C@@H]4[C@H]3CC[C@@]21CC`, “inactive”. In the case of `O=C1c2ccccc2C(=O)N1SC1CCCCC1` it was 24.5 µM (active); in that of `O=[N+]([O-])c1ccc(O)cc1C(F)(F)F`, “inactive”. With `O=C(/C=C/c1ccc(O)c(O)c1)O[C@@H](C(=O)O)[C@@H](OC(=O)/C=C/c1ccc(O)c(O)c1)C(=O)O` the entry was “inactive”; with `O=c1oc2cc(O)ccc2c2oc3cc(O)ccc3c12`, “inactive”; with `S=c1nccc[nH]1`, “inactive”.

As to `Cc1c(C)c2c(c(C)c1O)CC[C@@](C)(CCC[C@H](C)CCC[C@H](C)CCCC(C)C)O2`, the Potency entry was “inactive”. In the case of `CC[N+](CC)(CC)CCOC(=O)C(C1CCCC1)C1CCCC1` it was “inactive”; in that of `C#C[C@]1(O)CC[C@H]2[C@@H]3[C@H](C)CC4=C(CCC(=O)C4)[C@H]3CC[C@@]21C`, “inactive”.

For `CN1CCN(Cc2cc(-c3ccc4[nH]c(=O)oc4c3)co2)[C@@H](c2ccc(F)cc2)C1`, the Potency is 42 µM (active). Regarding `CCOC(=O)NNc1ccc(N(CC)CC(C)O)nn1` (stereo not given), the Potency entry is “inactive”. In the case of `CCc1oc2ccccc2c1C(=O)c1cc(I)c(O)c(I)c1` it was “inactive”; in that of `CCCCC(CC)CN1CN(CC(CC)CCCC)CC(C)(N)C1` (stereo not given), 19 µM (active); in that of `Cc1ccc(C(C)C)cc2c(C)ccc1-2`, “inactive”.
